{
  "source": "PubChem BioAssay AID493170",
  "about": "(National Center for Advancing Translational Sciences (NCATS), 2011)",
  "note": "Results filed as inconclusive are left out. Values without a mark were called inactive. The source made the active and inactive calls. Calls come from the whole dose curve; as a rule, active = well fitted inhibition curve with a large enough effect; inconclusive = small, poorly fitted or top-dose-only effect, or effect the other way; inactive = flat fitted curve, though single readings scatter. % is set by controls: 0 for no effect and ±100 for the full control effect; potency is the fitted concentration of half-maximal effect.",
  "data": [
    {"target": "Ubiquitin carboxyl-terminal hydrolase 2 (Homo sapiens) (UniProt O75604)", "sequence (O75604 whole entry, looked up)": "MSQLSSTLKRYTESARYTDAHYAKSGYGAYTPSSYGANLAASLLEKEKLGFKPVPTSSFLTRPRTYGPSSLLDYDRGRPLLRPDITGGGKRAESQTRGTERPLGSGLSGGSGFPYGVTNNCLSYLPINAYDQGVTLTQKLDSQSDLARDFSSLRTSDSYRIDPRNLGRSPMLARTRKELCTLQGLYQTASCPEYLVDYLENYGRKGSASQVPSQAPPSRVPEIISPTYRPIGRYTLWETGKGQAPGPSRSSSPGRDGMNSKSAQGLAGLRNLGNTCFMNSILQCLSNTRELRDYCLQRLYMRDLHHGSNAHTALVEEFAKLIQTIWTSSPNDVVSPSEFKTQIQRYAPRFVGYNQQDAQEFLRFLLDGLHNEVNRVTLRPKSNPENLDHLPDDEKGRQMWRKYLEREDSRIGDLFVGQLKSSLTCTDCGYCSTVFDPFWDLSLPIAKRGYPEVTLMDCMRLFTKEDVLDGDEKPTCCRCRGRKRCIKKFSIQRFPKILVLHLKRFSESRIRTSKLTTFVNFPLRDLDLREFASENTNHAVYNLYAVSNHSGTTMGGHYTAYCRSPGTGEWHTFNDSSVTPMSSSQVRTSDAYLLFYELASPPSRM", "experiment": "Ub-rhodamine 110 based assay for inhibitors Ubiquitin-specific Protease USP2a; note: nearly all actives have a fitted effect of over 50% in size", "details": "USP2a Ub-rhodamine110 cleavage, fluorescence; series mostly up to 38.3 µM; activity change, negative = inhibition: at the top concentration", "summary_of_the_method": "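5 nM USP2a preincubated with compounds for 30 min at RT in 20 mM Tris-HCl pH 8.0, 2 mM CaCl2, 2 mM beta-mercaptoethanol, 0.05% CHAPS. Cleavage of 150 nM Ub-rhodamine 110 read kinetically (Ex 485/Em 531) for 7 min.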", "units": {"activity change, negative = inhibition": "%"}, "values": [
      {"smiles": "O=C(NCc1ccccc1)C1CCC1", "activity change, negative = inhibition": -0.863},
      {"smiles": "CCNC1=C(Cl)C(=O)c2ccccc2C1=O", "activity change, negative = inhibition": -12.4},
      {"smiles": "CSCCC(NC(=O)c1cc(C(C)(C)C)oc1C)C(=O)O", "note": "(centres undefined)", "activity change, negative = inhibition": -9.93},
      {"smiles": "O=C(N/N=C/c1ccc(-c2ccc(S(=O)(=O)Nc3ncccn3)cc2)o1)c1cc2ccccc2cc1O", "Potency": "4.47 µM (active)"},
      {"smiles": "CCCOc1ccc(-c2nc(C#N)c(N3CCN(CC)CC3)o2)cc1", "activity change, negative = inhibition": -9.67},
      {"smiles": "Cc1cc(N2CCC(C(=O)NC3CC3)CC2)nc(-c2ccccc2)n1", "activity change, negative = inhibition": -8.29},
      {"smiles": "CC(C)c1ccc(NC(=O)C(c2ccc3c(c2)OCO3)N2CCCCC2)cc1", "note": "(centres undefined)", "activity change, negative = inhibition": -8.46},
      {"smiles": "CCc1cc2c(=O)c(-n3cnc4ccccc43)coc2cc1O", "activity change, negative = inhibition": 3.66},
      {"smiles": "COc1cccc(NC(=O)CSc2nncn2-c2ccccn2)c1", "activity change, negative = inhibition": -6.25},
      {"smiles": "CC1CCc2c(sc3nc(CN4CCOCC4)nc(NS(=O)(=O)c4cccc([N+](=O)[O-])c4)c23)C1", "note": "(centres undefined)", "Potency": "10 µM (active)"},
      {"smiles": "Cc1cc(SCC(=O)NC2CCCCC2)nc2ccccc12", "activity change, negative = inhibition": -5.9},
      {"smiles": "Fc1ccc(-c2nnn(Cc3nc4ccccc4s3)n2)cc1", "activity change, negative = inhibition": -19.1},
      {"smiles": "O=C(N/N=C/c1ccc(F)cc1)c1cc(-c2ccco2)nc2ccccc12", "Potency": "2 µM (active)"},
      {"smiles": "O=S(=O)(c1cc(Cl)ccc1Cl)N1CCNCC1", "activity change, negative = inhibition": -6.69},
      {"smiles": "CC(=O)c1ccc(NC(=O)CC(NCCC2=CCCCC2)C(=O)O)cc1", "note": "(centres undefined)", "activity change, negative = inhibition": 7.73},
      {"smiles": "COc1ccc(/C=C2\\SC(=S)N(NS(=O)(=O)c3ccc(C)cc3)C2=O)c(OC)c1", "Potency": "10 µM (active)"},
      {"smiles": "Cc1ccc(CSC2=Nc3ccccc3C3=NC(CC(=O)NCc4ccco4)C(=O)N23)cc1", "note": "(centres undefined)", "Potency": "8.91 µM (active)"},
      {"smiles": "COCCNCC(=O)N1CCCCCC1", "activity change, negative = inhibition": -3.07},
      {"smiles": "CCOc1cc(/C=C2\\C(=O)N(c3nc(-c4ccc(Br)cc4)cs3)N=C2c2ccccc2)ccc1O", "Potency": "3.16 µM (active)"},
      {"smiles": "COC(=O)c1c(O)c2c([nH]c1=O)CCCC2", "activity change, negative = inhibition": 0.864},
      {"smiles": "O=C(COC(=O)c1c2c(nc3ccccc13)/C(=C/c1ccco1)CC2)NC1CCCC1", "Potency": "3.55 µM (active)"},
      {"smiles": "COc1cccc(-n2c(SCc3cc(=O)oc4cc(O)c(O)cc34)nc3ccccc3c2=O)c1", "Potency": "1.58 µM (active)"},
      {"smiles": "Cc1cc(-c2nnc3n2N=C(c2ccc(-c4ccccc4)cc2)CS3)n[nH]1", "Potency": "11.2 µM (active)"},
      {"smiles": "Cc1ccc(S(=O)(=O)Nc2ccc(N3CCOCC3)cc2)cc1", "activity change, negative = inhibition": -7.65},
      {"smiles": "CCn1c(=O)c(C(=O)Nc2ccccc2S(N)(=O)=O)c(O)c2ccccc21", "Potency": "5.62 µM (active)"},
      {"smiles": "COc1ccc(NC(=O)CSc2ncccc2C(=O)OC(C)C)cc1OC", "activity change, negative = inhibition": -5.2},
      {"smiles": "CC(C)(C)NC(=O)C(c1ccco1)N(C(=O)c1ccc(CN2CCOCC2)o1)c1ccccc1", "note": "(centres undefined)", "activity change, negative = inhibition": -10.5},
      {"smiles": "O=C(OCC1OC(n2ncc(=O)[nH]c2=O)C(OC(=O)c2ccccc2)C1OC(=O)c1ccccc1)c1ccccc1", "note": "(centres undefined)", "Potency": "4.47 µM (active)"},
      {"smiles": "COc1ccccc1NC(=O)N1CCN(c2ccccn2)CC1", "activity change, negative = inhibition": -6.78},
      {"smiles": "COC(=O)c1nnn(-c2nonc2N)c1CSc1ccccn1", "activity change, negative = inhibition": -6.42},
      {"smiles": "O=C(Nc1cnn(Cc2ccccc2)c1)c1nc2ncccn2n1", "activity change, negative = inhibition": -2.39},
      {"smiles": "O=C(O)c1cccc(-n2cccc2/C=C2/NC(=O)N(c3ccc(Cl)cc3)C2=O)c1", "Potency": "4.47 µM (active)"},
      {"smiles": "O=C(C1CCCN(S(=O)(=O)c2cccc3cccnc23)C1)N1CCN(c2ccccc2F)CC1", "note": "(centres undefined)", "activity change, negative = inhibition": -17.7},
      {"smiles": "COc1ccccc1N1CCN(c2cc(C)nc3nc(C)nn23)CC1", "activity change, negative = inhibition": -3.98},
      {"smiles": "Cc1cc(/C=C2\\C(=N)N3N=C(c4ccco4)SC3=NC2=O)c(C)n1Cc1ccccc1", "Potency": "7.08 µM (active)"},
      {"smiles": "COCCn1c(CN(Cc2ccccc2)Cc2ccccc2)nc2c1c(=O)n(C)c(=O)n2C", "activity change, negative = inhibition": -16.8},
      {"smiles": "COCc1cc(C)nc(OCC(=O)N/N=C\\c2cc(C)n(-c3cccc(C(F)(F)F)c3)c2C)c1C#N", "activity change, negative = inhibition": -13.8},
      {"smiles": "CCOc1cc(N2CCOCC2)c(OCC)cc1NC(=O)Cc1cn2ccsc2n1", "activity change, negative = inhibition": 16.1},
      {"smiles": "COc1cc(/C=C/[N+](=O)[O-])ccc1OCc1cccc(C(=O)O)c1", "activity change, negative = inhibition": -20.5}
    ]}
  ]
}
